# High-throughput results as filed in PubChem BioAssay.
# Sampled rows, rich in hits. Any-hit rate of the full collection: about 11%.
# Sfp inh = blocks B. subtilis Sfp PPTase activity; AID 1490; Potency, µM, for the others: largest response in the series, negative = inhibition, usual class: inhibitors; actives 3.5% (n = 310,000); Q9F4F7; Biochemical Sfp PPTase activity, qHTS;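 further: the enzyme is Sfp with the accession as filed and its product quenches rhodamine fluorescence; potency means the concentration at half of the fitted maximal effect; 0% = enzyme reaction without inhibitor and -100% = no enzyme wells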
#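 Fluorescence-quenching assay with 15 nM Sfp, 5 uM rhodamine-CoA and 12.5 uM BHQ-2-labelled ybbR peptide in pH 7.6 Hepes/MgCl2 buffer. Enzyme was pre-incubated with compound for 15 min at room temperature. Rate was taken from the 30-min fluorescence change (525/598 nm).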
# Tau fibril FP = blocks human tau fibril formation measured by polarization. P10636. K18 P301L tau heparin fibrillization, Alexa594 FP, 6 h. Potency, µM (top dose mostly 57.7 µM), for inactives: at the top dose activity, negative = inhibition, hits mostly inhibitors. actives 0.39% (n = 280,000); further: potency means the concentration at half of the fitted maximal effect; nearly all actives have a fitted effect of over 55% in size
# Target sequence (P10636 561-689 P618L limits assumed): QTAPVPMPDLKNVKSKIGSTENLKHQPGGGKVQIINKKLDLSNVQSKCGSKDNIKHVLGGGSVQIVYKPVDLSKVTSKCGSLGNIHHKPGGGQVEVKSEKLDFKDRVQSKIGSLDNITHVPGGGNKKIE
#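 Recombinant K18 P301L […], labeled with Alexa 594 at 0.24 uM over 15 uM unlabeled; heparin inducer 20 uM final; 37 C, 6 hr; FP endpoint.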
# Tau ThT inhib = tau fibrillization inhibition (ThT binding); recombinant tau K18 P301L, heparin-induced fibrillization, ThT fluorescence; Potency, µM (titrated, usually from 57.4 µM), inactives show top-dose activity, negative = inhibition, actives largely listed as inhibitors; actives 2.1% (n = 270,000); P10636; AID 1460; further: potency means the concentration at half of the fitted maximal effect; nearly all actives have a fitted effect of over 55% in size
#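 In this qHTS, human K18 P301L tau is incubated with compound and heparin for 6 hr at 37 C, and Thioflavin T fluorescence then reports fibril load.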
# Tau fluor counter = counter-screen for tau fibril formation inhibitors; tau K18 P301L (four-repeat tau fragment) Alexa594 fluorescence, heparin fibrillization; Potency, µM (doses to about 57.7 µM), for inactives: at the highest dose activity change, negative = decrease; actives 0.93% (n = 280,000); further: potency means the concentration at half of the fitted maximal effect; nearly all actives have a fitted effect of over 55% in size
#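 Human K18 P301L tau (15 uM unlabeled plus 0.24 uM Alexa 594-labeled, final) in 100 mM sodium acetate pH 7 was mixed with compound and 20 uM heparin and incubated 6 hr at 37 C.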
# FBPA coupling cs = inhibits coupling enzyme system, counter-screen for aldolase hits | coupling enzyme system counterscreen, AmpLite Red fluorescence | activity change, negative = inhibition, % at 58.2 µM, hits read low | actives 0.67% (n = 290,000) | AID 2472; in the data active means activity change below about -30%
#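 First, compound is pin-transferred into glyceraldehyde-3-phosphate coupling-enzyme reagent at 57.5 uM final and held 10 min at RT. Next, substrate, coupling system and AmpLite Red are added. After 20 min RT, fluorescence (525/598 nm) is read.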
# G9a inh = blocks human histone lysine methyltransferase G9a; Potency, µM (top dose mostly 102 µM), for inactives: top-dose activity, negative = inhibition, actives largely listed as inhibitors; actives 8.8% (n = 350,000); Q96KQ7; AID 504332; G9a H3K9 monomethylation, AlphaScreen, 2 h; further: potency means the concentration at half of the fitted maximal effect; nearly all actives have a fitted effect of over 75% in size
# Target sequence (Q96KQ7 913-1193 limits assumed): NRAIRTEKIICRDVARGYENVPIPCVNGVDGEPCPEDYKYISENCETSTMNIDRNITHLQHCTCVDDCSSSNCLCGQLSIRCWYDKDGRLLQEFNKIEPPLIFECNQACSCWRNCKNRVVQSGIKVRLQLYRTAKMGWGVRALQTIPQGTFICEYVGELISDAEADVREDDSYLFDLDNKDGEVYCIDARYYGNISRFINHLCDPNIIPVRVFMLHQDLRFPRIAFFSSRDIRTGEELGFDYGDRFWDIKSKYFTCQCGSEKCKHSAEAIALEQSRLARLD
#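 G9a (20 nM) preincubated 15 min RT with compounds, then 500 nM biotinylated H3K9 peptide and 20 uM SAM added; 2 h RT reaction. Monomethyl-H3K9 product detected by AlphaScreen with anti-H3K9me1 antibody, streptavidin donor and anti-rabbit IgG acceptor beads.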
# The depositor's hits bear a star; u = inconclusive; x = no result given; [ ] = another dose, or the depositor's remark. Unless noted, the call rests on the fitted dose curve; in most records, active means well fitted curve in the direction sought with a large enough effect; inconclusive means small, poorly fitted or top-dose-only effect, or another doubt; inactive means no such curve, though single readings can be large; an effect the other way counts as inactive or inconclusive. Unless noted, on the % scale 0 is the no-effect control and ±100 the full control effect.
SMILES,Sfp inh,Tau fibril FP,Tau ThT inhib,Tau fluor counter,FBPA coupling cs,G9a inh
CCOc1ccc(OCCn2c(=S)[nH]c3c(N)ncnc32)cc1,u,3.8%,-10.2%,-21.1%,5.8,6.31µM*
COc1ccc(-c2csc3ncnc(N4CCN(c5ccccc5[N+](=O)[O-])CC4)c23)cc1,6.0%,x,x,x,-0.1,14.1µM*
COC(=O)c1ccc(NC(=O)CN(C)S(=O)(=O)c2ccc3c(c2)CCCC(=O)N3)cc1,x,-3.7%,-4.2%,-4.3%,x,-7.4%[59 µM]
CC(C)(C)c1cc(/C=C(\C#N)C(N)=S)cc(C(C)(C)C)c1O,-22.5%,3.2%,u,u,x,28.2µM*
O=C(O)/C=C\C(=O)Nc1ccccc1N1CCN(c2ccccc2)CC1,u,x,x,x,3.9,44.7µM*
COc1cc(CC(=O)NCC2CCCCC2)cc(OC)c1OC,0.4%,x,x,x,-2.7,18.0%[0.501 µM]
CCOc1cccc(-c2nn3c(-c4cc(C)[nH]n4)nnc3s2)c1,0.6%,4.4%,-17.3%,2.7%,0.5,-4.1%[59 µM]
COc1ccc(C2=NN(c3nc(-c4ccccc4)c(CC(=O)O)s3)C(c3ccco3)C2)cc1 (centres undefined),14.1µM*,1.3%,u,-24.2%,-4.5,14.1µM*
O=C(CN1CCN(c2ccc(O)cc2)CC1)NC(c1ccccc1)c1ccccc1,10µM*,-5.2%,u,u,-7.4,7.94µM*
O=S(=O)(Nc1ccc2c(c1)nc1n2CCN(Cc2ccccc2)C1)c1ccccc1,-10.7%,4.3%,-4.0%,-3.2%,0.7,u
CN(C)c1ccc(-n2cccc2)cc1,-2.6%,-5.5%,-13.4%,-1.5%,-0.5,39.8µM*
CC(=O)Nc1ccc(S(=O)(=O)NCCc2cn3ccsc3n2)cc1,x,6.2%,8.8%,11.6%,x,1.2%[59 µM]
CN(C)CCCOC(=O)COc1ccc(C(C)(C)C)cc1,4.5%,-2.0%,0.9%,2.4%,4.3,-40.3%[59 µM]
COC(=O)[C@@H]1[C@@H]2C[C@H]3c4[nH]c5cc(OC)ccc5c4CCN3C[C@@H]2C[C@H](OC(=O)c2cc(OC)c(OC)c(OC)c2)[C@H]1OC,8.8%,x,x,x,-7.3,u
CCN(CC)CCNC(CC(=O)Nc1ccc(Cl)cc1Cl)C(=O)O (centres undefined),-6.6%,-6.7%,-2.1%,-2.3%,1.1,8.91µM*
COc1ccc(-c2nc3c(c4c2C[C@H](c2ccccc2)OC4)CN(C(=O)N[C@@H](C)c2ccccc2)CC3)c(C)c1,-20.4%,-1.7%[11.6 µM],-9.9%[11.5 µM],-14.4%[11.6 µM],-0.9,x
CC(C)(C)C(=O)Nc1ccc2c(c1)OCCOCCOc1cc(NC(=O)C(C)(C)C)ccc1OCCOCCO2,30.4%,2.4%,-7.7%,-1.5%,-0.5,3.2%
CCOC(=O)C1=C(C)OC(N)=C(C#N)C1c1ccc(OC)c(CSc2ccccn2)c1 (centres undefined),-10.2%,0.0%,u,-28.0%,10.6,22.4µM*
CCN1C(=O)/C(=C2/C=Cc3cc(C)ccc3N2CC)N(C)C1=S,u,14.3%,u,-28.1%,-6.3,11.2µM*
Clc1cc(Br)ccc1OCCOCCN1CCCC1,-9.4%,x,x,x,-0.2,39.8µM*
O=C(CNC(=O)c1ccccc1)N=Nc1c(O)[nH]c2ccc(Br)cc12,17.0%,x,x,x,0.7,-39.5%
O=C(CCN1CCN(c2ccc(Cl)cc2)CC1)Nc1nccs1,10.8%,0.0%,-19.5%,-13.7%,0.2,-37.4%[59 µM]
CCNc1ncc2nc(-c3cc(F)cc(F)c3)c(=O)n(-c3ccccc3)c2n1,11.5%,x,x,x,1.8,-3.9%[12.7 µM]
O=C(/C=C/c1ccccc1)c1ccc2c(c1)OCCCCO2,-9.2%,12.1%,u,4.1%,-2.5,20.8%[59 µM]
Cc1cccc(NS(=O)(=O)c2ccc(C)c(C(=O)NCc3ccccn3)c2)c1,x,x,x,x,x,8.4%
CC(=O)N(Cc1ccco1)c1nc(C(=O)Nc2ccc(Cl)cc2)c(C)s1,20µM*,-0.4%,-9.6%,-19.9%,3.6,u
CC(=O)OCC1=C(C(=O)O)N2C(=O)C(NC(=O)Cn3nc(C(F)F)c(Cl)c3C)C2SC1 (centres undefined),4.6%,-5.0%,u,-9.6%,0.0,50.1µM*
COc1cccc(NC(=O)Nc2nc(-c3ccc(OC)c(OC)c3)cs2)c1,1.5%,x,x,x,-2.5,u
